Pin1 inhibitor – human Pin1 inhibition; Q13526; Pin1 FP peptide displacement, HiFluor488, 10 min; Potency, µM (titrated, usually from 115 µM), inactives show top-dose activity, negative = inhibition, usual class: inhibitors; hit rate 0.009% among 390,000; active means well fitted inhibition curve with a large enough effect in the polarisation, with a control signal flat, not every such curve was filed as active; inconclusive means small, poorly fitted or top-dose-only effect, or effect the other way, or a change in a side signal; inactive means no such curve, though single readings can be large or run the other way; the % refers to the polarisation; further: potency means the concentration at half of the fitted maximal effect; on the % scale 0 is the no-effect control and ±100 the full control effect
Target sequence (Q13526 whole entry, looked up): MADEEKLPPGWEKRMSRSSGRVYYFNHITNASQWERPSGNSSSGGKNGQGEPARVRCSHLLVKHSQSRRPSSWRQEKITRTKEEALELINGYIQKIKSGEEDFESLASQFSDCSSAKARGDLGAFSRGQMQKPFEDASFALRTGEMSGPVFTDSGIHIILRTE
LDHA inh – LDHA (human) enzyme inhibition. purified LDHA, NADH/diaphorase-resazurin fluorescence; active compounds read low. activity change, % (values are at about 110 or 230 µM). hit rate 0.15% among 480,000. AID 1347041. P00338; in the data active means activity change below about -30%; inconclusive means mostly about -25% to -30%;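 further: plate controls were DMSO wells for no effect and wells without enzyme for full effect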
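Human LDH5 (2 nM) was incubated with 0.06 mM NADH and 0.2 mM pyruvate for 5 min at room temperature in Tris pH 7.4. Remaining NADH was coupled through diaphorase/resazurin, and resorufin fluorescence was read at 0 and 20 min.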
Tb PGK inh – T. brucei PGK inhibition | P07378 | PGK/GAPDH coupled, Kinase-Glo luminescence, 60 min | Potency, µM (series often up to 57.5 µM), inactives show top-dose activity change, negative = inhibition, usual class: inhibitors | hit rate 0.043% among 380,000; further: potency means the concentration at half of the fitted maximal effect; on the % scale 0 is the no-effect control and ±100 the full control effect; nearly all actives have a fitted effect of over 60% in size
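Luminescent ATP detection (Kinase-Glo Plus) follows a 60-minute room-temperature incubation, with wells lacking PGK as controls. Buffer: 100 mM TEA (pH 7.6), 5 mM MgCl2, 0.01% Tween-20. Coupling enzyme GAPDH (100 nM final) supplies unstable 1,3-BPG in-well.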
IDH1 R132H inh – blocks human mutant IDH1 R132H enzyme; AID 602179; IDH1-R132H enzyme, NADPH consumption, diaphorase/resazurin fluorescence; hit rate 0.093% among 390,000; O75874; Potency, µM (doses to about 76.6 µM), for inactives: top-dose activity change, negative = inhibition, most hits filed as inhibitors; further: potency means the concentration at half of the fitted maximal effect; on the % scale 0 is the no-effect control and ±100 the full control effect; nearly all actives have a fitted effect of over 65% in size
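IDH1-R132H (0.5 ug/mL) preincubated 30 min with compound, then NADPH (0.016 mM) and alpha-KG (2 mM) added; 80 min at RT, pH 7.5. Remaining NADPH coupled via diaphorase/resazurin to fluorescence (540/590 nm); concentration-response curves normalized to no-enzyme control.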
Vif-A3F inh – blocks the Vif interaction with APOBEC3F; HeLa A3F-eYFP + Vif (tagged APOBEC3F with the HIV-1 protein that degrades it), YFP fluorescence increase; Potency, µM (titrated, usually from 46.1 µM), inactives show at the highest dose activity, negative = active; hit rate 0.2% among 390,000; further: potency means the concentration at half of the fitted maximal effect; % of control where 0% means no effect; nearly all actives have a fitted effect of over 65% in size
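HeLa cells stably expressing Vif plus C-terminally eYFP-tagged A3F were seeded, incubated overnight at 37 deg C, dosed with compound, incubated overnight again at 37 deg C. Yellow fluorescence (Ex 488/Em 500-530) reported blocked Vif-mediated A3F-eYFP degradation.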
Vif-A3G inh – Vif-A3G binding inhibition | AID 602310 | HeLa A3G-eYFP + Vif (tagged APOBEC3G with the HIV-1 protein that degrades it), YFP fluorescence, overnight | hit rate 0.076% among 410,000 | Potency, µM (top dose mostly 46.1 µM), without a hit: at the top dose activity, negative = active, most hits filed as inhibitors; further: potency means the concentration at half of the fitted maximal effect; on the % scale 0 is the no-effect control and ±100 the full control effect; nearly all actives have a fitted effect of over 60% in size
Target sequence (Q9HC16 whole entry, looked up): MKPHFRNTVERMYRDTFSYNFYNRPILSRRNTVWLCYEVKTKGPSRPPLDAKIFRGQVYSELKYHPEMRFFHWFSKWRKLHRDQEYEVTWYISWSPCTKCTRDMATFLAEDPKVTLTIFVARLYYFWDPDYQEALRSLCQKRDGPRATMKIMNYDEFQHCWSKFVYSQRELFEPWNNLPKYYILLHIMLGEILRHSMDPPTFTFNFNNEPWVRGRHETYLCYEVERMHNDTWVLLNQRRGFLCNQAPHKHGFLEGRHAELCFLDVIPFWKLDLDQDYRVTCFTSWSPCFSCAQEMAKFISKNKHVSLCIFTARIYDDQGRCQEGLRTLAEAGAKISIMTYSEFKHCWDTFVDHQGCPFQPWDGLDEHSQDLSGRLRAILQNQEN
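HeLa cells stably expressing Vif and C-terminally eYFP-tagged A3G, seeded overnight at 37 deg C, then exposed to compound by pintool overnight at 37 deg C. Rise in yellow fluorescence (Ex 488/Em 500-530, Acumen) marks blocked Vif-driven A3G degradation.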
* hit, by the source's call; i = inactive; ? = inconclusive; . = not tested or not shown; ! = not confirmed by another sample. A selection: hits, their analogues and other compounds. The true share with any hit is near 0.49%. Unless noted, the call rests on the fitted dose curve; in most records, active means well fitted curve in the direction sought with a large enough effect; inconclusive means small, poorly fitted or top-dose-only effect, or another doubt; inactive means no such curve, though single readings can be large; an effect the other way counts as inactive or inconclusive.

SMILES	Pin1 inhibitor	LDHA inh	Tb PGK inh	IDH1 R132H inh	Vif-A3F inh	Vif-A3G inh
O=P(Cc1ccccc1)(c1ccccc1)c1ccccc1	-3%	-5	-1%	4%	-2%	0%
CN(CC(=O)Nc1c(Cl)cccc1Cl)C(=O)c1cccc(-n2cccc2)c1	?	-37*!	?	-2%	6%	-7%
CCCc1nn2c(N)c(/C=C3\C=Nc4ccccc43)c(=O)nc2s1	?	6	-2%	3%	17%	-2%
O=C(O)CN1C(=O)/C(=C/c2ccc(N3CCCCC3)o2)SC1=S	?	3	-29%	10µM*	-24%	0%
CC12CC3CC(C)(C1)CC(C(=O)NC(=S)N1CCOCC1)(C3)C2	-3%	-7	-7%	10%	2%	10µM*
CCCCC1CCC(C(=O)Nc2ccc(OC)c3ncccc23)CC1 (configuration not stated)	.	-30*	.	.	.	.
O=C(O)c1cc(-c2ccco2)nc2ccc(Br)cc12	-4%	5	28µM*!	14%	-2%	0%
COc1ccc(C(=O)N2N=C(c3ccccc3)CC2c2ccc3nccnc3c2)cc1 (configuration not stated)	.	-6	.	.	.	.
Cc1ccc(S(=O)(=O)C(CNS(=O)(=O)c2ccc(Cl)cc2)c2cccnc2)cc1 (configuration not stated)	.	-6	.	.	.	.
Cc1ccc(-c2nc(C=Nc3ccc(O)cc3)c(O)o2)cc1	?	-1	-4%	3%	25µM*	?
Cc1ccc(F)cc1NC(=O)c1nn(Cc2ccccc2)c(=O)c2ccccc12	.	-3	.	.	.	.
Cn1nnnc1SCC1=C(C(=O)O)N2C(=O)[C@@H](NC(=O)[C@H](O)c3ccccc3)[C@H]2SC1	3.2µM*	-12	?	-1%	2%	-2%
CCOC(=O)N1CCN(C(C(=O)O)c2c[nH]c3ccc(OC)cc23)CC1 (configuration not stated)	.	2	.	.	.	.
CCOc1ccc(S(=O)(=O)N(CC)CC(=O)NCC2CCCO2)cc1 (configuration not stated)	.	-12	.	.	.	.
N#Cc1c(SCC(=O)NCCc2ccccc2)nc(N2CCOCC2)c2c1CCCC2	.	-31*	.	.	.	.
CCOc1ccccc1-c1c2cc(O)c(=O)cc-2oc2cc(O)c(O)cc12	?	-10	?	13µM*	?	6%
Cc1cc2nc(SCCOC(=O)Nc3cccc(Cl)c3)nc(C)c2cc1C	?	-6	-1%	-6%	25µM*	-3%
NC(=S)N/N=C/c1ccc(-c2ccccc2)o1	5%	-5	1%	-7%	?	-21%
O=C1CSC(=S)N1c1cccnc1	18%	-2	-5%	7%	-6%	1%
CC(CS(=O)(=O)c1ccc2c(c1)NC(=O)CS2)C(=O)NCc1ccccc1Cl (configuration not stated)	?	-9	7.9µM*	-7%	-2%	-8%
CSc1cccc(NC(=O)c2cccc(C)c2)c1	.	-5	.	.	.	.
CCC(=O)N1CCc2cc(S(=O)(=O)NC(CC(C)C)C(=O)NCc3cccc(OC)c3)ccc21 (configuration not stated)	4%	-31*	10%	0%	6%	0%
CC1(C)CC(NCCC(=O)NC2CC(C)(C)NC(C)(C)C2)CC(C)(C)N1	.	-7	.	.	.	.
Cc1ccccc1OCC(O)Cn1c(N)nc2c1c(=O)n(C)c(=O)n2C (configuration not stated)	.	-37*	.	.	.	.
Cc1nn(-c2ncccn2)c2c1C(c1ccc(OCC(C)C)cc1)CC(=O)N2 (configuration not stated)	.	-3	.	.	.	.
Clc1ccc(CSc2nnc([C@@H]3CCCN3)o2)c(Cl)c1	.	-8	.	.	.	.
CS(=O)(=O)c1ccc(NC(=O)COc2ccccc2C(N)=O)cc1	.	-20	.	.	.	.
Cc1nnc(NC(=O)CCc2ncc(-c3ccccc3)o2)s1	.	-15	.	.	.	.

Bioassay records: PubChem BioAssay, National Center for Advancing Translational Sciences (NCATS)
